Bioassay records deposited in PubChem BioAssay by National Center for Advancing Translational Sciences (NCATS).
S2 tox – cell viability loss in ATXN counter-screen; S2 cells (HEK-293 line with an ATXN2-luciferase reporter) viability, CellTiter-Fluor protease fluorescence, 24 h; Potency, µM (top dose mostly 56.7 µM), usual class: cytotoxic; actives 0.49% (n = 400,000); AID 651635; also: nearly all actives have a fitted effect of over 40% in size
Gal4-VP16 FLuc – counter-screen for ROR gamma inhibitors: Gal4-VP16 reporter; Drosophila S2 Gal4-VP16 UAS-luciferase, luminescence, 20 h; AID 2546; Potency, µM (series often up to 53.6 µM), for inactives: at the highest dose activity, negative = inhibition, most hits filed as inhibitors; actives 3.5% (n = 310,000);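 also: Gal4-VP16 expression switched on by copper sulfate through the metallothionein promoter; % is scaled to controls: 0 for no effect and ±100 for the full control effect; nearly all actives have a fitted effect of over 50% in size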
ATXN2 expr inh – reduces ATXN2 reporter expression in HEK-293 cells; HEK-293 ATXN2-luciferase reporter, luminescence, 24 h; Potency, µM (highest dose often 57 µM), inactives show at the top dose activity change, negative = inhibition, usual class: inhibitors; actives 0.72% (n = 360,000); also: % is scaled to controls: 0 for no effect and ±100 for the full control effect; nearly all actives have a fitted effect of over 55% in size
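qHTS (up to 57 uM final) was run with 24 h compound exposure of reporter cells at 37 °C. Each well was multiplexed: SteadyGlo luminescence measured ATXN2-luciferase expression after a fluorogenic Gly-Phe-AFC viability readout (25 uM final).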
HepG2 viability – counter-screen for TGF-b inhibitors: cytotoxicity in HepG2 cells | HepG2 CAGA-GFP viability, ATP luminescence, 18 h | Potency, µM (doses to about 46.1 µM), for the others: at the highest dose activity change, negative = cytotoxicity, actives largely listed as cytotoxic | actives 0.76% (n = 410,000) | AID 588856
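HepG2 CAGA-GFP cells (1000/well, DMEM with 1% FBS) received compound, then TGF-beta at 500 pg/mL final, and were incubated 18 hours at 37 degrees C. Viability was read by CellTiter-Glo luminescence. Media-only wells were set as complete cell-killing and DMSO as no toxicity.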
RORgamma inh – blocks mouse ROR gamma transcriptional activity; AID 2551; P51450; Drosophila S2 Gal4-RORgamma UAS-luciferase reporter, 20 h; actives 5.4% (n = 310,000); Potency, µM (titrated, usually from 53.6 µM), for the others: top-dose activity change, negative = inhibition, most hits filed as inhibitors; also: % is scaled to controls: 0 for no effect and ±100 for the full control effect; nearly all actives have a fitted effect of over 60% in size
Target sequence (P51450 whole entry, looked up, the tested form may be a part): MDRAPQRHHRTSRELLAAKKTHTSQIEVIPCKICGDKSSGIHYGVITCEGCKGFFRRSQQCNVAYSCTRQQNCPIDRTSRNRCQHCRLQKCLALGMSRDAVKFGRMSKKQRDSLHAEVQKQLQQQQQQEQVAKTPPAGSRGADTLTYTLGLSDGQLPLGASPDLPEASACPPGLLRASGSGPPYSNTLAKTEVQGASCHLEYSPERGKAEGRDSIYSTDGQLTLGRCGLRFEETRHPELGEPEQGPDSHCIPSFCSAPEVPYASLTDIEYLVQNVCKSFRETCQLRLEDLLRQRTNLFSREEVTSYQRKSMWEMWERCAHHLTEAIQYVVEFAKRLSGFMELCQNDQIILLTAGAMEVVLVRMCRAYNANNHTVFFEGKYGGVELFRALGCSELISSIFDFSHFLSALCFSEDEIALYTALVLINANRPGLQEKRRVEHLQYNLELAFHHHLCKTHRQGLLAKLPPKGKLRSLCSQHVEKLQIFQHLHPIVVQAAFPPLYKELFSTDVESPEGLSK
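Read-out: Photinus luciferase luminescence; inhibitors lower reporter signal. Insect Schneider cells with Gal4-ROR gamma fusion under metallothionein promoter, UAS reporter; 700 uM final copper sulfate induction, 20 hr, ambient temperature.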
TGFb SMAD3 inh – blocks TGF-b signaling. HepG2 CAGA-GFP TGF-b/SMAD3 reporter, GFP fluorescence, 18 h; TGF-beta stimulated, 500 pg/mL final. Potency, µM (series often up to 46.1 µM), for the others: at the top dose activity, negative = inhibition, hits mostly inhibitors. actives 1.2% (n = 410,000). AID 588855; also: % is scaled to controls: 0 for no effect and ±100 for the full control effect; nearly all actives have a fitted effect of over 65% in size
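Cell-based qHTS in HEPG2 carrying a CAGA-GFP Smad reporter; compounds added before 500 pg/mL final TGF-beta, 18 h incubation at 37 degrees C, GFP fluorescence quantified per cell by imaging cytometry.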
Active calls of the source: *; i = inactive; ? = inconclusive; / = not tested or not shown; ! = a repeat was not active; [ ] = remark or other dose. Sampled rows, rich in hits. Any-hit rate of the full collection: about 6.3%. Calls follow the shape of the dose curve; as a rule, active = well fitted curve in the direction sought with a large enough effect; inconclusive = small, poorly fitted or top-dose-only effect, or another doubt; inactive = no such curve, though single readings can be large; an effect the other way counts as inactive or inconclusive. Potency is read from the fitted curve at half-maximal effect.

SMILES | S2 tox | Gal4-VP16 FLuc | ATXN2 expr inh | HepG2 viability | RORgamma inh | TGFb SMAD3 inh
C=C1SC(Nc2c(C)cc(C)cc2C)=NC12CCCCC2 | ? | 0.631µM* | -10.2% | -24.8% | ? | ?
CCOC(=O)c1cc2c(=O)n3ccccc3nc2n(CC2CCCO2)c1=NC(=O)c1ccccc1C (configuration not stated) | i | / | 7.5% | -3.0% | / | 15.7%
O=C(/C=C/c1ccc(O)cc1)c1ccc(O)cc1O | ? | ? | 15.7% | -47.5% | 1.78µM*! | ?
O=C(c1cc(-c2ccco2)on1)N1CCOCC1 | i | -8.7% | 19.0% | 0.0% | -5.9% | ?
Cc1ccnc(NC(=O)c2cc([N+](=O)[O-])cc([N+](=O)[O-])c2)c1 | i | 15.2% | 2.9%[11.3 µM] | -3.7% | -44.6% | -4.1%
COc1cc(CN(C)Cc2cc(=O)n3ccsc3n2)ccc1OC(F)F | i | 15.8µM* | / | 4.2% | -14.5% | -29.8%
CCN(CC)c1ccc(N=Cc2c(C)[nH]c3ccccc23)cc1 | i | ? | -0.9% | 2.82µM* | -22.7% | 11.2µM*
O=C(Nc1ccccc1)c1ccc(Br)c(S(=O)(=O)N2CCCCC2)c1 | / | / | / | -47.3% | / | 6.31µM*
Nc1nc(NCc2ccccc2Cl)c2[nH]cnc2n1 | / | / | / | 0.7% | / | 12.1%
COc1ccc(-c2nc3c4ccccc4ccn3c2CN2CCCCC2)cc1OC | 31.6µM* | 4.8% | / | -25.3% | ? | ?
CCOC(=O)C1CCCN(c2nc(C)nc3c2oc2ccccc23)C1 (configuration not stated) | i | ? | -16.9% | -7.2% | ? | 4.6%
Cc1cccc(C)c1N1C(=O)CC(N(O)c2ccccc2)C1=O (configuration not stated) | i | -1.3% | -7.9% | -22.4% | 11.2µM* | 4.0%
Cc1ccc2sc(-c3ccc(NC(=O)CCN4C(=O)c5ccccc5C4=O)cc3)nc2c1 | / | ? | / | / | 1.12µM* | /
CCCN(CCC)C(=O)c1ccc2c(=O)n(Cc3ccco3)c(=S)[nH]c2c1 | ? | ? | / | -37.9% | 3.16µM* | -17.4%
O=C(Nc1ccccc1Oc1ccccc1)[C@@H]1O[C@H](CO)[C@H](O)[C@H](O)[C@H]1O | i | / | 13.1% | -3.6% | / | -9.0%
CCCCn1c(=N)n(CCOc2ccc(C)cc2)c2ccccc21 | ? | -6.1% | ? | -97.4% | 29.8% | ?
CCc1ccc(-n2nc(CO)c(C(=O)NCc3cccnc3)n2)cc1 | / | / | / | -37.3% | / | ?
O=C(O)CCCn1cc(NC(=O)c2sc3ccccc3c2Cl)cn1 | i | 5.01µM* | -8.2% | -0.2% | 14.1µM* | 8.1%
Cc1ccc(NC(=S)NC2CCN(Cc3ccccc3)CC2)cc1C | ? | ? | / | -1.8% | 11.2µM* | 3.3%
O=C(O)[C@H](Cc1ccccc1)NC(=O)N1CCN(c2ccccc2)CC1 | i | -2.4% | / | 5.2% | 11.5% | 15.4%
Cc1nc2ccccc2c(=O)n1/N=C/c1ccccn1 | i | -3.9% | 27.1% | -9.5% | -5.1% | 0.0%
Cc1cc(C)n(CCNC(=O)[C@H]2O[C@@H](n3ccc(N)nc3=O)[C@H](O)[C@@H]2O)n1 | i | / | -3.7% | -17.3% | / | -6.1%
O=C(/C=C/c1cccs1)Nc1ccncc1 | i | -3.9% | 13.4% | -68.2% | 17.1% | -15.5%
CC(C)(C)OC(=O)CNC(=O)c1nc[nH]c1C(=O)N1CCc2ccccc2C1 | i | ? | 4.2% | 12.7% | 11.2µM* | 11.7%
Oc1ccc2ccccc2c1/C=N/Nc1nnc(-c2ncc[nH]2)c2ccccc12 | i | 0.251µM* | ? | -23.7% | 0.251µM* | ?
SMILES | S2 tox | Gal4-VP16 FLuc | ATXN2 expr inh | HepG2 viability | RORgamma inh | TGFb SMAD3 inh
CCCN(CCC)S(=O)(=O)c1ccc(C(=O)Nc2cc3oc4ccccc4c3cc2OC)cc1 | i | ? | -3.8% | 8.9% | 8.6% | -7.0%
COc1ccc(CCNC(=O)CCc2c(C)nc3cc(-c4ccccc4)nn3c2C)cc1OC | i | / | ? | -27.6% | / | -25.1%
FC(F)(F)c1cc(CCN2C(=S)NC[C@@H]2CC2CCCCC2)cc(C(F)(F)F)c1 | 20µM* | 6.31µM* | ? | -29.8% | 2.24µM* | 14.1µM*
CCCn1c(-c2ccc(F)cc2)nc2c(NCCCCN(C)C)nc(C)nc21 | / | 0.9% | / | / | -6.3% | /
COc1cc(C2CC(=O)Nc3cc4c(cc32)OCCO4)cc(Br)c1OC (configuration not stated) | / | / | / | -12.0% | / | ?
CC1(C)CC[C@]2(C(=O)O)C(O)C[C@@]3(C)C(=CCC4[C@@]5(C)CCC(O)C(C)(C)C5CC[C@@]43C)C2C1 (some centres not stated) | / | -28.8% | / | / | 1.41µM* | /
Cc1nn2c(C)c(C(=O)NC(C)(C)C)cnc2c1-c1ccc(F)cc1 | / | / | / | -4.5% | / | ?
COc1nc(C)cnc1NS(=O)(=O)c1cccnc1-c1ccc(-c2nnco2)cc1 | / | / | -7.0% | / | / | /
Cc1cccc(COC[C@H](Cc2ccccc2)N2CCN(C(=O)c3cccc(C)c3)CCC2=O)c1 | 25.1µM* | -10.4% | -26.5% | / | 4.4% | /
CCCCC(=O)N/N=C/c1ccc(-c2ccc([N+](=O)[O-])cc2)o1 | / | 10.4% | -21.5% | -30.9% | ? | 9.0%
C/C(=N\NC(=O)CCCCCNC(=O)c1ccccc1)c1ccccc1O | i | 10µM* | -4.0% | -31.6% | 5.01µM* | -12.2%
CCCCc1nn2c(=O)cc(COC(=O)c3ccccc3C)nc2s1 | i | / | 10.1% | -3.2% | / | -4.8%
CCCCC(=O)N(C)c1c(CC)nc2c(OCC(=O)N3CCOCC3)cccn12 | i | / | 15.5% | -2.0% | / | -1.7%
Cc1ccccc1Nc1cc2ccccc2c(=O)[nH]1 | ? | 28.0% | -4.7% | 11.2µM* | -12.9% | 4.47µM*
Cc1ccc(NC(=S)NCc2ccco2)c(C)c1 | i | ? | 17.1% | -58.1% | 15.8µM* | -16.6%
COc1cccc(NC(=O)CSc2nc3ccccc3c(=O)n2CCCC(=O)NCCCN2CCOCC2)c1 | i | -4.5%[10 µM] | -0.3% | -3.1% | -1.4% | 0.2%
COc1ccc(CCn2c(C)nc3c(c(=O)c4ccccc4n3C)c2=O)cc1 | i | 1.7% | 72.5% | -9.1% | -14.8% | ?
Cc1ccc(-n2c(C)nc3c(cnn3-c3ccc(F)cc3)c2=O)cc1C | i | 6.31µM* | -3.1% | 4.1% | ? | 0.1%
